# The campaign covered roughly 2,400 compounds. About 580 (24%) were called active. The list is a sample of the results. Values without a mark were called inactive.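 Rule for the calls: active = activity change at or above the mean plus 3 SD of buffer wells without dofetilide, per plate; inactive = the rest.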
# Biological target: Potassium voltage-gated channel subfamily KQT member 2 (Rattus norvegicus) (UniProt O88943)
# Test: rat KCNQ2 channel activation by compounds alone, confirmation, counter-screen for hERG block protector project, cell-based, CHO, FluxOR thallium flux (AID 1942);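 note: normalized value minus buffer-control mean plus three SD of buffer wells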
# Conditions: CHO-KCNQ2 cells, FluxOR thallium flux fluorescence; at 10 µM; hits give high values
# Chain of Potassium voltage-gated channel subfamily KQT member 2 (Rattus norvegicus) (O88943 whole entry, looked up): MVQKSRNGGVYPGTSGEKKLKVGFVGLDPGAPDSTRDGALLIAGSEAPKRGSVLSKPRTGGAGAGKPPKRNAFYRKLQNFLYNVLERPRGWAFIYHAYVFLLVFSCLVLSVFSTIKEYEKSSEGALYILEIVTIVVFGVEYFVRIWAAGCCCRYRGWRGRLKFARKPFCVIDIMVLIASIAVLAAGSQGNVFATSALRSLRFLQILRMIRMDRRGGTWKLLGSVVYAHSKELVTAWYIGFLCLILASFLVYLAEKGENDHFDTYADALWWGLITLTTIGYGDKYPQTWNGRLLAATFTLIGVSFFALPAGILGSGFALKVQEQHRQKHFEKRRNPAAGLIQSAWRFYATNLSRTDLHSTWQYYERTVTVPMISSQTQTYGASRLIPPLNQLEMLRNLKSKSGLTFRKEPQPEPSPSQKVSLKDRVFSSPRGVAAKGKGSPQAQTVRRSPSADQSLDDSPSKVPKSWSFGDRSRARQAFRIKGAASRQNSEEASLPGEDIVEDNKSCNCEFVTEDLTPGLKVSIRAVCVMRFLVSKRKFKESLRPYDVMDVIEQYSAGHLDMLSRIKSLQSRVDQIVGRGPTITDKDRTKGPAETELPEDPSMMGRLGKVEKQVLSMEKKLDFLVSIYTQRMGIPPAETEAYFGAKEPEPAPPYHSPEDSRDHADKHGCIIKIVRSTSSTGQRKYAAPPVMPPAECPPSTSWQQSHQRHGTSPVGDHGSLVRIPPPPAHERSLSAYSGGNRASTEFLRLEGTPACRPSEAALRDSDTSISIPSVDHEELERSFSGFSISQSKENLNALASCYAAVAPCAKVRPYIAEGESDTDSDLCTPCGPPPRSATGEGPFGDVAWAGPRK
row,SMILES,"activity change, less the hit threshold"
1,COc1ccc(CCn2c(S)nc3ccccc3c2=O)cc1,-6.5%
2,O=C(COC(=O)c1cnccn1)c1ccc(Cl)cc1,-17%
3,CCN(CC(=O)NCc1ccc(Cl)cc1)C(=O)CCOc1ccc(C)cc1,-24.3%
4,COc1cccc(CCNS(=O)(=O)CCNC(=O)c2cccc(OC)c2)c1,-13.6%
5,CC1(C)Cc2c(sc(NC(=O)C(=O)N3CCCC3)c2C#N)CO1,-3.6%
6,Fc1ccc2nc(Nc3nc4c(F)cc(F)cc4s3)sc2c1,-10.7%
7,COc1ccc(-c2cc(C(=O)Nc3ccccc3SC)no2)cc1,-15.3%
8,O=C(O)c1cccc2cc(-c3ccccc3)oc(=O)c12,-17.7%
9,O=C(NC(=S)Nc1ccc(N2CCCCC2)cc1)c1ccco1,45.9% (active)
10,CCCOc1ccc(-c2c(=O)n(O)c3ccccc3[n+]2[O-])cc1,71.1% (active)
11,Cc1cccc(NC(=O)CN2C(=O)S/C(=C\c3cccn3-c3cccc(C(=O)O)c3)C2=O)c1,-18.5%
12,CCCCOc1ccc(CC(=O)NCC(=O)O)cc1,-16.8%
13,CCC1(C)Cc2c(sc3[nH]c(=S)n(Cc4ccccc4)c(=O)c23)CO1 (stereo not drawn),48.6% (active)
14,CC(=O)C1=C(O)C(=O)N(c2cccnc2)C1c1ccc(Cl)cc1 (stereo not drawn),-25.8%
15,O=c1[nH]c2ccccc2nc1C(F)(F)C(F)F,-16.2%
16,Cc1ccc(-c2n[nH]c(=S)nc2-c2ccc(C)cc2)cc1,-7.1%
17,Cc1cccc(NC(=S)NC(=O)c2cc(-c3ccccc3)nc3ccccc23)c1,-14.7%
18,Cc1ccc(S(=O)(=O)N2C(=O)/C(=C3\SC(=S)NC3=O)c3ccccc32)cc1,-14.4%
19,COc1cc(NC(=O)c2ccccc2)c(OC)cc1NC(=O)Cc1ccc(Br)cc1,12.3% (active)
20,Cc1cc(C)c2nc(NC(=O)CN3C(=O)NC4(CCCC4)C3=O)sc2c1,-9%
21,CN(C(=O)CSc1ncnc2sc(-c3ccccc3)cc12)C1CCS(=O)(=O)C1 (stereo not drawn),80.2% (active)
22,CC(/C=C1\SC(=S)N(NS(=O)(=O)c2ccccc2)C1=O)=C\c1ccccc1,18.1% (active)
23,COc1ccc(-c2csc(NC(=S)NC(=O)c3ccc4ccccc4c3)n2)cc1OC,-11.9%
24,O=C(NC(=S)Nc1cc(C(F)(F)F)ccc1N1CCOCC1)c1ccco1,-11.4%

row,SMILES,"activity change, less the hit threshold"
1,O=C(Cn1cnc2ccccc21)c1ccccc1,-11.5%
2,CCOc1ccc(C(C)NC(=S)NC2CCCCC2)cc1 (stereo not drawn),9.5% (active)
3,CC(C)Nc1nc(SCC(N)=O)nc(N2CCOCC2)n1,-13.5%
4,Cc1nc(SCC(=O)NCC2CCCO2)c2c3c(sc2n1)CCCC3 (stereo not drawn),11.1% (active)
5,O=C(NC(=S)N1CCc2ccccc21)c1ccccc1Cl,65.2% (active)
6,Cc1ccc(C)n1-n1c(C)nc2scc(-c3ccccc3)c2c1=O,-30.9%
7,CCc1ccc(C(C)NC(=O)c2ccc(F)cc2)cc1 (stereo not drawn),21.6% (active)
8,O=C1NCC(=O)N2C(c3ccccc3)c3[nH]c4ccccc4c3C[C@@H]12 (stereo partly drawn),-11.9%
9,Cc1cc(=O)oc(C)c1C(=O)NCCC(C)C,-6.2%
10,O=C(NCc1cccnc1)Nc1ccc2c(c1)OCO2,-26%
11,CCOCCCn1c(=S)[nH]c2cc(C(=O)NCCOC)ccc2c1=O,-10.4%
12,O=C(CN1C(=O)NC(Cc2ccccc2)C1=O)Nc1ccccc1OC(F)F (stereo not drawn),-20.5%
13,COc1cccc2cc(-c3nc4ccccc4[nH]3)c(=O)oc12,-23.9%
14,O=C(Nc1c[nH]c(=O)[nH]c1=O)c1ccc2c(c1)C(=O)N(c1cccc([N+](=O)[O-])c1)C2=O,-9.9%
15,Cc1ccc(C(=O)N/N=C(/CC(=O)c2cccs2)C(F)(F)F)cc1,5.2% (active)
16,O=C(CNC1CCCCCC1)Nc1ccccc1N1CCOCC1,-21.6%
17,Cc1ccc(NC(=S)c2nc3ccccc3s2)cc1,-9.6%
18,C=CCn1c(=S)[nH]c2ccc(Br)cc2c1=O,12.4% (active)
19,O=C(COc1ccccc1)Nc1ccc(S(=O)(=O)Nc2ccccn2)cc1,-14.4%
20,CN(C)C(=O)c1ccc(NC(=O)c2cncc(Br)c2)cc1,-12%
21,O=c1c2cc(Br)ccc2nc(-c2cccc(Cl)c2)n1O,111% (active)
22,CC(=O)c1c(N)[nH]c(-c2ccccc2)nc1=S,-0.2%
23,CCN(c1ccccc1)S(=O)(=O)c1ccc(NC(=S)NC(=O)c2ccc(Br)o2)cc1,0.3% (active)
24,S=c1nc(COc2ccccc2)[nH]c2ccccc12,131% (active)

row,SMILES,"activity change, less the hit threshold"
1,COC(=O)c1cc2sc(Cl)cc2n1CC(=O)NCC1CCCO1 (stereo not drawn),-16.1%
2,C/C(=N\Nc1nc2ccccc2nc1C)c1ccccc1O,7.3% (active)
3,CCc1c(C)sc(NC(=O)CN2CCN(C(=O)c3ccco3)CC2)c1C(=O)OC,16.7% (active)
4,Oc1c(Cl)cc(Cl)cc1Sc1cc(Cl)cc(Cl)c1O,-1.7%
5,CCC(C)Sc1nc2c([nH]c3ccccc32)c(=O)n1C (stereo not drawn),-19.6%
6,CN(C)S(=O)(=O)c1cc(NC2CC(=O)N(c3ccc(F)cc3)C2=O)ccc1Cl (stereo not drawn),-7.3%
7,CCCCn1nnc(NC(=O)c2ccc(-c3cccc([N+](=O)[O-])c3)o2)n1,-21.1%
8,COCCn1c(SCC(=O)Nc2cc(C)cc(C)c2)nc2ccccc2c1=O,-17.4%
9,CC(C)Cc1nnc(NC(=O)Cc2ccccc2[N+](=O)[O-])s1,-18.1%
10,COc1ccc(OC)c(NC(=O)C(=O)NNC(=O)c2cccs2)c1,-6.1%
11,O=C(c1ccccc1)c1nccn1-c1ccc(Cl)nn1,-7.9%
12,S=c1[nH]c(-c2cccs2)cn1-c1ccccc1,-6.4%
13,Cc1cc([N+](=O)[O-])c(C)cc1-c1ccc(/C=N/NC(=O)Cn2nnnc2N)o1,-10%
14,CCCN(Cc1ccccc1)C(=S)NC(=O)c1ccccc1[N+](=O)[O-],92.5% (active)
15,O=C1NCCN1Cc1ccccc1F,-11.9%
16,CCOC(=O)N1CCN(C(=O)CCn2c(=S)[nH]c3ccsc3c2=O)CC1,-2.5%
17,Oc1c(N=Nc2ccccn2)ccc2ccccc12,7.7% (active)
18,C=CCNC(=S)NC(=O)c1ccc(C)c(Br)c1,-17.6%
19,O=C1OCCC1Sc1nc2ccccc2c(=O)n1Cc1ccc(F)cc1 (stereo not drawn),-2%
20,O=C(O)Cc1sc(-c2ccc(Cl)cc2)nc1-c1ccccc1,-19.7%
21,O=C(COc1ccc(Cl)cc1Cl)NC(=S)Nc1ccccc1C(=O)O,-12.7%
22,O=[N+]([O-])C1=CC=C2C(=NC3(CCCCC3)N2O)C1=NC1CCCCC1,-27.4%
23,COc1ccc(NC(=S)NC(=O)c2csnn2)cc1,52.2% (active)
24,COc1ccc(C(=O)CC(=O)C(=O)Nc2ccccc2)cc1,3.1% (active)

row,SMILES,"activity change, less the hit threshold"
1,O=c1oc2ccccc2c(NC2CCCCC2)c1NS(=O)(=O)c1ccc(Cl)cc1,-14.5%
2,Cc1ccccc1C(=O)c1cn[nH]c1-c1ccccc1O,-32.5%
3,COc1ccc(/C=C2/S/C(=N/N=C3\CC4CCC3(C)C4(C)C)NC2=O)cc1 (stereo not drawn),-9.1%
4,O=C(NC(=S)Nc1cccc(Cl)c1N1CCCCC1)c1ccco1,-12.3%
5,O=C1C2C3C=CC(C4CC34)C2C(=O)N1/N=C/c1ccc(-c2ccc(F)cc2[N+](=O)[O-])o1 (stereo not drawn),-20.9%
6,COc1ccc(/C=C/C(=O)Nc2ccccc2C(=O)O)cc1OC,4.9% (active)
7,CC(O)C(NS(=O)(=O)c1ccc(Cl)cc1)C(=O)OCc1cc([N+](=O)[O-])cc2c1OCOC2 (stereo not drawn),-18.1%
8,Brc1ccc(C2=CC(c3ccco3)n3nnnc3N2)cc1 (stereo not drawn),-16.3%
9,CCN(CC)C(=S)NC(=O)c1ccc(F)cc1,-10.2%
10,O=C1c2ccccc2C(=O)N1Cc1nc2ccccc2c(=O)n1CCCn1ccnc1,-20.6%
11,COc1ccc(C(=O)c2oc3ccccc3c2N)cc1,-8.5%
12,COc1ccc2ncc(OC(C)=O)cc2c1,-7.9%
13,CC(C)[C@H](NC(=O)OC(C)(C)C)C(=O)NCC1CCC(C(=O)N[C@@H](Cc2ccccc2)C(=O)O)CC1 (stereo partly drawn),-10.4%
14,CCOc1cc(-n2ncc(C#N)c2N)nc(SC)n1,-21.7%
15,Cc1cccnc1NC(=O)c1csnn1,-13.6%
16,COc1cc(CNn2nnnc2N)ccc1OCC(=O)NC(C)(C)C,-20%
17,Oc1ccc(/C=N/Nc2nccnc2Cl)c(O)c1,6.2% (active)
18,CC1CC(OCC(O)C[N+]2(C)CCOCC2)CC(C)(C)C1 (stereo not drawn),-21.6%
19,CC1CCCN(C(=O)COC(=O)c2cc(-c3cccs3)nn2-c2ccccc2)C1 (stereo not drawn),-25.5%
20,Cc1nn(-c2ccccc2)c(C)c1S(=O)(=O)O,-13.9%
21,COc1ccc(C(CC(=O)N2CCOCC2)c2c(O)cc(OC)cc2OC)cc1 (stereo not drawn),-14.7%
22,O=C(O)c1ccc2c3n(nc2c1)-c1ccc(Cl)cc1CO3,-11.6%
23,Fc1cccc2sc(Nc3nc4c(F)cccc4s3)nc12,0.7% (active)
24,CCC(C)(C)NC(=O)c1ccc(Sc2nncn2C)c([N+](=O)[O-])c1,-20.1%

row,SMILES,"activity change, less the hit threshold"
1,Cc1ccnc(N2CCC(C(=O)Nc3ccc(Oc4ccccc4)cc3)CC2)n1,-22%
2,Cc1occc1C(=O)Nc1cccc([N+](=O)[O-])c1,-10.3%
3,Cc1ccc(OCCC(=O)OC(C)C(=O)NC2CC2)cc1 (stereo not drawn),-9%
4,CS(=O)(=O)N1CCC(C(=O)Nc2c(F)cccc2F)CC1,-11.1%
5,CC1CCc2c(sc(NS(=O)(=O)c3ccccc3)c2C(=O)OC(C)C)C1 (stereo not drawn),8.2% (active)
6,CCCCCN(C(=O)CCC(=O)OC(C)C(=O)c1ccccc1)c1c(N)n(CCCC)c(=O)[nH]c1=O (stereo not drawn),-10.3%
7,O=C(COc1ccccc1[N+](=O)[O-])Nc1cc(Cl)ccc1C(=O)O,-11.3%
8,CCC(C)N(C(=O)CSc1nnc(NC(C)C)s1)C1CCS(=O)(=O)C1 (stereo not drawn),-15.4%
9,CCCN1CCC(NC(=O)CC2C(=O)NCCN2Cc2cccc(OC)c2)CC1 (stereo not drawn),-17.9%
10,CC(=O)c1ccc(S(=O)(=O)NCc2ccc(C(=O)N(C)CC(=O)Nc3cccc(F)c3)cc2)cc1,-9.1%
11,CCc1ccc(S(=O)(=O)NC(=S)NC2CCCCC2)cc1,52.3% (active)
12,O=[N+]([O-])c1ccc(Nc2ccccc2F)nc1,-2.6%
13,COC(=O)c1sc(NC(=S)NC(=O)c2ccc(C)cc2)nc1C,-13.3%
14,O=C1C(=Cc2cccn2-c2ccc(O)cc2)C(=O)c2ccccc21,-25.6%
15,COc1ccc(S(=O)(=O)Nc2cccnc2)cc1,-17.2%
16,O=c1c(-c2ccc(Cl)cc2)[n+]([O-])c2ccccc2n1O,92.9% (active)
17,CC(NC(=O)C1CCN(S(=O)(=O)c2cccc3cccnc23)CC1)c1ccccc1 (stereo not drawn),0.9% (active)
18,CCNC(=O)C/C(C)=N/NC(=O)C(=O)Nc1ccc(CC)cc1,4.9% (active)
19,Cc1sc2nc(CN3CCOCC3)[nH]c(=S)c2c1C,93.4% (active)
20,CC(NC(=O)c1ccc(F)cc1)c1ccc2c(c1)CCCC2 (stereo not drawn),26.1% (active)
21,COc1ccc(NC(=S)Nc2ccccn2)cc1,-16.1%
22,O=c1cc(CN2CCN(S(=O)(=O)c3ccc4c(c3)OCCO4)CC2)c2ccc(O)cc2o1,-20%

# Source: PubChem BioAssay AID1942 (Johns Hopkins Ion Channel Center, 2009)
